miR-21 reporter: qHTS Assay for Modulators of miRNAs and/orActivators of miR-21; 340,000 tested, under 10 active; Potency, µM (series often up to 38.3 µM), usual class: activators; HeLa miR-21 FLuc reporter, luciferase, 48 h; AID 2288, 2010;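 also: miR-21 action dims this reporter so a rising signal means less miR-21 action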
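Luminescence from a firefly luciferase reporter carrying a miR-21 binding site downstream, stably expressed under a CMV promoter in HeLa cells that make miR-21 endogenously, reports miRNA modulation after 48 h compound exposure up to approximately 40uM final.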
A549 tox: Nrf2 qHTS screen for inhibitors: counterscreen for cytotoxicity | A549 ARE-Fluc cells, CellTiter-Fluor viability, 18-24 h | Potency, µM (titrated, usually from 46 µM), most hits filed as inhibitors | 0.16% of 390,000 active
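Cytotoxicity counterscreen: CellTiter-Fluor fluorescence was measured in A549 ARE_Fluc cells after 18-24 h of compound exposure in a concentration series. The subsequent BugLite luminescent read reports ARE-luciferase activity.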
p53 reactivator: qHTS assay for re-activators of p53 using a Luc reporter | H1299 p53-A138V BP100-luciferase reporter, luminescence, 24 h | Potency, µM (doses to about 92.2 µM), hits mostly activators | 0.063% of 320,000 active | AID 504706, 2011; also: nearly all actives have a fitted effect of over 45% in size
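p53-null H1299 cells stably carrying temperature-sensitive p53-A138V and a BP100-luciferase reporter were pinned with compounds (4-point, 1:5 series) and held 24 hrs at 37 deg C. Luminescence was read 10 min after detection reagent.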
Nrf2 inh: Nrf2 qHTS screen for inhibitors; A549 ARE-Fluc reporter, luciferase luminescence, 18-24 h; 2.1% of 360,000 active; Potency, µM (highest dose often 46 µM), usual class: inhibitors; also: nearly all actives have a fitted effect of over 60% in size
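Cells were seeded and rested 2 h, then exposed to compounds for 18-24 h. CellTiter-Fluor was read first as a viability measure. BugLite was added 15 min before the final luminescent read of ARE-luciferase activity in A549 cells.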
Nrf2 activator: qHTS of Nrf2 Activators; AREc32 ARE-luciferase reporter (MCF7-derived line), luminescence, 24 h; 0.31% of 410,000 active; AID 624171, 2012; Potency, µM (series often up to 46.1 µM), usual class: activators; also: nearly all actives have a fitted effect of over 65% in size
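AREc32 cells carrying an ARE-driven firefly luciferase reporter were seeded at 1000 cells/well in OPTI-MEM with 5% FBS, then exposed to compound for 24 hr at 37 deg C. Luminescence was read with Steady-Glo after 30 min at RT.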
ClpP mod: qHTS Assay for Activators of ClpP. ATP-dependent Clp protease proteolytic subunit (Bacillus subtilis (strain 168)), P80244. purified B. subtilis ClpP, FRET peptide cleavage, 20 min. Potency, µM (doses to about 57.5 µM). 1.9% of 340,000 active; active = well fitted falling curve with a large enough effect; inconclusive = small, poorly fitted or top-dose-only effect; inactive = no such curve, though single readings can be large or run the other way; also: the source files actives as falling curves though it sought activators and does not explain the sign; nearly all actives have a fitted effect of over 65% in size
Target sequence (P80244 whole entry, looked up): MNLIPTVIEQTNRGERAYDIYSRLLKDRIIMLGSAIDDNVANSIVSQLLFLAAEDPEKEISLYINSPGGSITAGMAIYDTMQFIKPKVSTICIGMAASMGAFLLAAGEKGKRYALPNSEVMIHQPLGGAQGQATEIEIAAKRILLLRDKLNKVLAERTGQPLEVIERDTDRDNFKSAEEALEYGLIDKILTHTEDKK
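Buffer: 100 mM Tris/HCl pH8, 100 mM KCl, 0.05% low protease BSA, 2.5% glycerol, 0.01% Tween-20. ClpP 10 microg/mL final; 20 min RT; delta FRET normalized to ADEP and DMSO controls.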
Each line names hits and unclear results; the compound was inactive in the other large screens. In the library only some 3.7% were active in any assay of this set; here they are far more common. Unless noted, calls follow the shape of the dose curve; as a rule, active = well fitted curve in the direction sought with a large enough effect; inconclusive = small, poorly fitted or top-dose-only effect, or another doubt; inactive = no such curve, though single readings can be large; an effect the other way counts as inactive or inconclusive.

COc1ccccc1NC(=O)c1cccc(S(=O)(=O)N2CCCCCC2)c1	Nrf2 inh inconclusive (no result: p53 reactivator)
COc1ccc(-c2ccc(-c3noc(-c4ccc(OC)c(OC)c4)n3)c(OC)n2)cc1	none (no result: A549 tox, Nrf2 inh, Nrf2 activator, ClpP mod)
COc1ccccc1NS(=O)(=O)c1cccc(C(=O)N/N=C/c2c(C)nn(-c3ccccc3)c2N2CCCC2)c1	Nrf2 inh 18µM
COc1cc2[nH]c(=O)n(CCCCCC(=O)N3CC=C(c4ccccc4)CC3)c(=O)c2cc1OC	A549 tox inconclusive, Nrf2 inh inconclusive, ClpP mod 18µM
CCOc1ccc(N2CC(C(=O)N3CCN(c4ccccn4)CC3)CC2=O)cc1 (stereo not given)	ClpP mod 20µM (no result: miR-21 reporter)
Cc1ccc2nc(NC(=O)CSc3cc(C)[nH]c(=O)n3)sc2c1	none (no result: p53 reactivator, Nrf2 inh)
Cc1ccc(NC(=O)COc2cccc(-n3cnnn3)c2)cc1S(=O)(=O)N1CCOCC1	Nrf2 inh 23µM (no result: miR-21 reporter)
CSc1nc(C)c(Cl)c(C)c1C#N	none
CC(C)CCN1C(=O)c2ccc(C(=O)NCc3ccccn3)cc2C1=O	ClpP mod 32µM (no result: miR-21 reporter)
CCn1cc(C(=O)NCc2ccccc2)c(=O)c2cc(F)c(N3CCN(C(=O)c4ccco4)CC3)cc21	A549 tox inconclusive, ClpP mod 14.1µM (no result: Nrf2 inh)
O=C(NC1CCCCCC1)c1ccc2nc3cc(Cl)ccc3c(=O)n2c1	ClpP mod 25.1µM
Cn1c2c(c(=O)n(C)c1=O)C(C(F)(F)F)(C(F)(F)F)N=C(c1ccc(Cl)cc1)N2	A549 tox 5.8µM, Nrf2 inh 2.31µM
O=C(OCc1nc2scc(-c3ccccc3)c2c(=O)[nH]1)c1cc(Cl)ccc1[N+](=O)[O-]	ClpP mod inconclusive
Nc1[nH]nc2nc(-c3ccccc3)[nH]c(=O)c12	none
CCCSCCCNC(=O)Cn1c(-c2cccs2)cc2ccccc21	Nrf2 inh inconclusive, ClpP mod 28µM (no result: p53 reactivator)
O=C(NCc1cccnc1)/C(=C\c1ccc(-c2ccc(Cl)c(Cl)c2)o1)S(=O)(=O)c1ccccc1	miR-21 reporter inconclusive, A549 tox inconclusive, Nrf2 inh 18µM, Nrf2 activator inconclusive
Cc1ccsc1-c1nc(CSCC(=O)N2CCN(c3ccccc3)CC2)c(C)o1	Nrf2 inh inconclusive
O=[N+]([O-])c1ccc(N/N=C/c2cn(-c3ccccc3)nc2-c2ccccc2)cc1	A549 tox inconclusive
CC[N+]1(CC(=O)c2ccc(Br)cc2)CCCCC1	none (no result: miR-21 reporter, A549 tox, p53 reactivator, Nrf2 inh, Nrf2 activator)
CSCCC(NS(=O)(=O)c1ccc(Cl)cc1)C(=O)OCC(=O)c1c(C)[nH]c2ccccc12 (stereo not given)	miR-21 reporter inconclusive, A549 tox inconclusive, Nrf2 inh 18µM
Cc1ccc(-n2nc3c(=O)n(CC(=O)NCCC(C)C)nc(C)c3c2C)cc1	none (no result: p53 reactivator)
COc1ccc(-c2nnc(SCC(=O)Nc3ccc(C)c(Cl)c3)nc2-c2ccc(OC)c(OC)c2)cc1OC	none (no result: p53 reactivator, Nrf2 inh)
O=C(Cn1c(=O)ccc2cc(S(=O)(=O)N3CCCC3)ccc21)NCc1ccc(F)cc1	none (no result: p53 reactivator, Nrf2 inh)
CC(C)CCNC(=O)c1cc2cc(S(=O)(=O)N3CCCCC3)ccc2n1C	none (no result: p53 reactivator, Nrf2 inh)
COc1cccc(-c2csc(N3CCN(C(=S)Nc4cccc(C)c4)CC3)n2)c1	none
CCN(CC)C(=O)CSc1nnc2nnc3cc(OC)ccc3n12	A549 tox inconclusive, Nrf2 inh 18µM (no result: ClpP mod)
CCc1ccccc1Nc1sc(C(=O)c2ccccc2)c(N)c1S(=O)(=O)c1ccccc1	none (no result: p53 reactivator)
CC(C)NC(=O)c1ccc(-n2c(-c3ccccc3)cc3c2CCCCC3)cc1	Nrf2 inh inconclusive, Nrf2 activator 13µM (no result: p53 reactivator)
COc1ccccc1CNc1cc(-c2ccccc2)ccc1OC	ClpP mod 25µM
O=c1c2c3nc4ccccc4nc3n(-c3ccc4c(c3)OCCO4)c2ncn1CC1CCCO1 (stereo not given)	p53 reactivator inconclusive (no result: A549 tox, Nrf2 inh, Nrf2 activator, ClpP mod)
CCCCNc1nc(Oc2ccc(=O)n(-c3ccccc3)n2)nc(N(CC)CC)n1	miR-21 reporter inconclusive, A549 tox inconclusive, Nrf2 inh inconclusive (no result: p53 reactivator)
O=C1CC(c2ccccc2)Cc2[nH]c(=O)c(-c3nc(-c4cccc(Cl)c4)cs3)cc21 (stereo not given)	none (no result: p53 reactivator)
CCC(C)NC(=O)CSC1=Nc2ccccc2C2=NC(CC(=O)NCc3ccccc3)C(=O)N12 (stereo not given)	ClpP mod 28µM
COc1ccccc1NS(=O)(=O)c1ccc(N/N=C/c2c(C)nn(-c3ccccc3)c2N2CCCC2)c([N+](=O)[O-])c1	A549 tox inconclusive, Nrf2 inh inconclusive, ClpP mod inconclusive

High-throughput results as filed in PubChem BioAssay.
